Among the data in ChEMBL document CHEMBL4513216, “Probing the Open Global Health Chemical Diversity Library for Multistage-Active Starting Points for Next-Generation Antimalarials” (ACS Infect Dis, 2020) are INHIBITION values, retold here.

The whole screen tested about 68,000 compounds, of which about 2,700 (4%) showed an effect of 50% or more. This is one part of a sample in which strong results are shown more often than they occur.

This experiment deals with Plasmodium berghei. Description: Screen against P. berghei liver stage (PbLuc), transformed with Luciferase, at 2uM. Format: functional, HepG2. The conditions noted are these: tested at 2 uM.
With `CC(C)=CCN1C(=O)[C@@H]2CC[C@H]1CN(Cc1cccnc1N)C2`, the INHIBITION is recorded as 16.01%.
In the case of `O=C(c1ccc(-c2nc[nH]n2)cc1)N1CC[C@H](CO)[C@@H](O)C1` it was -94.13%; in that of `Cc1cc(N2CCN(CCO)CC2)nc(-c2ccncc2)n1`, 1.22%; in that of `Cc1cc(C(=O)N2CCc3nc(C4CCCCN4)ncc3C2)cs1` (stereo not drawn), 12.8%.
To `CCSCc1cccc(NC(=O)N(C)Cc2ncnn2C)c1` belongs 72.05%; to `COCCN1CCC(CNC(=O)C2(c3cccc(C)c3)CC2)C1` (stereo not drawn), 43.79%; to `CN(Cc1cscn1)C1CCN(C(=O)OC(C)(C)C)CC1`, -33.82%.
As for `CCOCC(=O)N1C[C@@H](NC(C)=O)[C@H](c2ccc(OC)cc2)C1`, the INHIBITION worked out at 20.15%.
In the case of `NS(=O)(=O)N1CCc2ccc(NC(=O)Cc3ccccc3F)cc21` it was 60.14%; in that of `COCCN1C[C@@H]2CC[C@H]1CN(C(=O)CCc1c(C)nn(C)c1C)C2`, -23.17%; in that of `CC(C)c1nc2c(n1C)CCN(CC(=O)Nc1ccncc1)C2`, -14.17%.
In the case of `CC(C)N(C)Cc1cnc2n1CCN(C(=O)Cc1cccs1)C2C` (stereo not drawn), the INHIBITION was found to be 70.31%.
In the case of `O=C(CO)N1CCOC2(CCCN(c3ncc(F)cn3)C2)C1` (stereo not drawn) it was 14.27%.
On to `COC(CNC(=O)c1ccc(NC(C)=O)cc1)c1cccc(Cl)c1` (stereo not drawn), for which the INHIBITION is on record as -8.34%.
In the case of `CCN(CC)C(=O)CN(C)CCn1nc2ccccn2c1=O`, the INHIBITION is given as 8.88%.
To `COC(=O)c1sc2cccc(F)c2c1CNC(=O)C1CCCO1` (stereo not drawn) belongs 50.3%; to `Cc1ccc(S(=O)(=O)Cc2noc([C@@H]3C[C@@H](O)CN3C)n2)cc1`, 32.59%.
In the case of `CCn1nccc1CNc1nc(N)nc2c1nc(C)n2C` it was 14.79%; in that of `CN(C)C(=O)c1cc2c(s1)CCN(C(=O)CCCN1CCCCC1)C2`, 17.2%.
In the case of `CC(C)N(C)S(=O)(=O)N1CCCC1C(=O)N1CCSCC1` (stereo not drawn) it was -36.67%.
`Cc1cc(N2CCN(C3CCSCC3)CC2)n2nc(C)c(C)c2n1`: the INHIBITION is 39.51%.
As for `CCOc1cc(CN(C)CC(=O)O)ccc1OC(F)F`, the INHIBITION stood at 78.96%.
To `O=C1C(NS(=O)(=O)c2cccc(F)c2)CCN1Cc1ccccc1` (stereo not drawn) belongs 54.29%; to `COC(=O)[C@H]1C[C@@H](O)CCN1S(=O)(=O)c1ccc(F)cc1F`, 16.25%.
Take `O=C(Cc1ccccn1)N1CCC2(CCCN(CC3CCOCC3)C2)C1` (stereo not drawn): the INHIBITION is recorded as -16.36%.
With `Cc1cccc(C2(O)CCN(C(=O)c3ccccn3)CC2)c1C`, the INHIBITION amounted to 14.59%.
Turning to `CC(Cn1cncn1)NC(=O)Nc1ccc(COC2CCCC2)cc1` (stereo not drawn), the INHIBITION turned out to be 1.01%.
Turning to `NC(=O)NC1(C(=O)N2CCc3c(Cl)cccc3C2)CCCCC1`, the INHIBITION came out at 42.2%.
To `Cc1nc(C2CCCN2C(=O)c2cc3c(s2)CCC3)no1` (stereo not drawn) belongs 16.89%; to `CC(C)c1cc(C(=O)N2C[C@@H]3CC[C@H]2CN(Cc2cscn2)C3)no1`, 22.89%.
To `COc1cccc(-n2nnc(C(=O)N3CCN(C)CC3C)c2C)c1` (stereo not drawn) belongs 89.42%; to `CCCN1CCC2(C1)c1ccccc1S(=O)(=O)N2Cc1ccccc1` (stereo not drawn), 9.87%.
On to `Cc1ncsc1CCN(C)C(=O)c1ccc(CN2CCCCC2)cc1`, for which the INHIBITION is given as -20.75%.
Take `CN1C(=O)CC(C(=O)O)C12CCN(c1ccc3cccc(Cl)c3n1)CC2` (stereo not drawn): the INHIBITION is -1.78%.
Take `CC(CO)N(C)C(=O)c1cn(-c2ccc(Br)cc2)cn1` (stereo not drawn): the INHIBITION is on record as -33.03%.
`CCn1cc(CN2CCN(CC(O)c3cc(C)ccc3C)CC2)c(C)n1` (stereo not drawn): the INHIBITION is given as -2.2%.
Regarding `Cc1ccc(C(C)NC(=O)Cc2c(C)nc3c(c2C)c(=O)[nH]n3C)o1` (stereo not drawn), the INHIBITION was -30.5%.
Consider `COc1cccc(NC(=O)N(CCO)Cc2ccsc2)c1`, for which the INHIBITION was -75.39%.
With `Cc1cnn(C2CCCN(C(=O)c3ccc(-n4cnnn4)cc3)C2)c1` (stereo not drawn), the INHIBITION is recorded as 15.4%.
In the case of `Cn1cc(C2COC3(CCN(C(=O)Cn4cccn4)CC3)C2)cn1` (stereo not drawn) it was 12.36%; in that of `Nc1ncc(-c2ccc(F)cc2)c(C2CCCNC2)n1` (stereo not drawn), 54.2%.
As to `CC(C)OC(=O)N1CCCCC1CCn1cccn1` (stereo not drawn), the INHIBITION amounted to 29.71%.
In the case of `CN(Cc1ccccc1F)Cc1cc2c(cc1Br)OCCO2` it was 12.68%; in that of `CC(C)NC(=O)c1nnn(-c2ccccc2)c1C1CC1`, 2.31%; in that of `Cc1cc(CN2CCC(c3cc(Cc4ccccc4)n[nH]3)CC2)[nH]n1`, -3.32%.
In the case of `CN(C)C(=O)c1ccc(C2CCCN2C(=O)CCC2=NNC(=O)CC2)s1` (stereo not drawn) it was -11.64%; in that of `O=C1CC[C@H]2CN(Cc3cccnc3)CC[C@H]2N1CCc1c[nH]cn1`, 50.94%; in that of `Cc1cn[nH]c1C1COCCN1C(=O)c1ccc2[nH]nnc2c1` (stereo not drawn), 37.33%.
For `COc1ccc(C(=O)NS(=O)(=O)c2cncc(Br)c2)cc1OC`, the INHIBITION turned out to be -10.6%.
For `CC1=Nc2c(c(=O)[nH]n2C(C)C)C(c2ccccc2)S1` (stereo not drawn), the INHIBITION was 18.37%.
On to `CC1(CCNC(=O)NCc2ccsc2)OCCO1`, for which the INHIBITION is 57.23%.
In the case of `COC(=O)C1CN(CC(=O)Nc2cc(F)ccc2F)c2ccccc21` (stereo not drawn) it was 16.95%; in that of `Cc1nc(C)c(C(=O)NCCNC(=O)Cc2cccc(F)c2)s1`, 30.91%.
